Shown are actives, neighbours in structure and some others; about 2% of the full set was active somewhere.
FUS suppressor = rescues growth of FUS-expressing yeast; actives 0.24% (n = 390,000); Potency, µM (doses to about 76.6 µM), hits mostly activators; AID 1347120; S. cerevisiae FUS-expressing, growth rescue, OD600, 24 h;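 also: potency is read from the fitted curve at half-maximal effect; plate controls were DMSO vehicle for no effect and reference control for full effect; nearly all actives have a fitted effect of over 55% in size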
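S. cerevisiae expressing FUS from galactose induction served as the toxicity model. Growth after 24hr at 30C, read as absorbance at 600 nm, indicates suppression of toxicity; compounds dosed at several concentrations.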
TDP-43 yeast inh = inhibitors of TDP-43 toxicity in yeast; actives 1.8% (n = 410,000); Potency, µM (series often up to 46.1 µM), without a hit: at the top dose growth rescue (activation), most hits filed as activators; TDP-43 expressing yeast growth rescue, BacTiter-Glo, 24 h; also: potency is read from the fitted curve at half-maximal effect; % of control where 0% means no effect; nearly all actives have a fitted effect of over 50% in size
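In this qHTS, compounds that restore growth of yeast expressing TDP-43 appear as activators. Cells (OD600=0.02, galactose medium, raffinose-pregrown) are incubated with compound 24 hr at 30 deg C and growth is quantified by BacTiter-Glo.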
LDHA inh = LDHA (human) enzyme inhibition. purified LDHA, NADH/diaphorase-resazurin fluorescence; hits give low values. activity change, % (values are at about 110 or 230 µM). actives 0.15% (n = 480,000); in the data active = activity change below about -30%; inconclusive = mostly about -25% to -30%;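 also: plate controls were DMSO wells for no effect and wells without enzyme for full effect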
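Human LDH5 (2 nM) was incubated with 0.06 mM NADH and 0.2 mM pyruvate for 5 min at room temperature in Tris pH 7.4. Remaining NADH was coupled through diaphorase/resazurin, and resorufin fluorescence was read at 0 and 20 min.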
Abeta yeast res = A-beta toxicity reversal in yeast; Potency, µM (titrated, usually from 46.1 µM), most hits filed as activators; AID 1347071; actives 0.063% (n = 410,000); yeast expressing A-beta42, growth rescue, OD600, 48 h; response scale: 0% DMSO, 100% iron-clioquinol control; also: potency is read from the fitted curve at half-maximal effect; nearly all actives have a fitted effect of over 55% in size
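Yeast growth medium received pinned compounds, then yeast cells expressing toxic A-beta were added; plates incubated at 30 C for 48 hr. Growth read as absorbance at 600 nm, normalized to DMSO and equimolar FeCl3 plus clioquinol controls.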
aSyn yeast inh = inhibitors of alpha-synuclein toxicity in yeast. Potency, µM (top dose mostly 46.1 µM), inactives show at the highest dose growth rescue (activation), hits mostly activators. Yeast expressing alpha-synuclein, growth rescue, BacTiter-Glo, 24 h. actives 0.14% (n = 370,000); also: potency is read from the fitted curve at half-maximal effect; % of control where 0% means no effect; nearly all actives have a fitted effect of over 65% in size
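Rescue of yeast growth: cells expressing toxic alpha-synuclein, induced in galactose at OD600 0.02, incubated with compound 24 h at 30 C. ATP luminescence quantified growth; inhibitors of toxicity appear as activators.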
mIDH1 inhibitor = human IDH1 R132H inhibition; O75874; Potency, µM (highest dose often 76.6 µM), for the others: top-dose activity change, negative = inhibition, most hits filed as inhibitors; actives 0.093% (n = 390,000); IDH1-R132H enzyme, NADPH consumption, diaphorase/resazurin fluorescence; also: potency is read from the fitted curve at half-maximal effect; % is scaled to controls: 0 for no effect and ±100 for the full control effect; nearly all actives have a fitted effect of over 65% in size
Target sequence (O75874 whole entry R132H, stated change not applied): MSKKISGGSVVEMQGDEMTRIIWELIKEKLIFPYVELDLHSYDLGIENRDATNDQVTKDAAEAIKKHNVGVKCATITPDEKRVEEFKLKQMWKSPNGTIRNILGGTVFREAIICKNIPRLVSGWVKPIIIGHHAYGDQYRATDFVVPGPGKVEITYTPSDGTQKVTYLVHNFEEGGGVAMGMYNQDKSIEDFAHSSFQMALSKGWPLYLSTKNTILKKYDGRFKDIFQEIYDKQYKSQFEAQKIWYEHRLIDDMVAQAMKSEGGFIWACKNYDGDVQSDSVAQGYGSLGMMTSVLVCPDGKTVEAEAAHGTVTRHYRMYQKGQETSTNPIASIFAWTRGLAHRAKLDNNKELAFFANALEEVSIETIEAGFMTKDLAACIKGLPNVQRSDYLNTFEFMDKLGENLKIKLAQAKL
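IDH1-R132H (0.5 ug/mL dispensed) in pH 7.5 Tris buffer was preincubated 30 min with compound, then given a substrate mix of 0.016 mM NADPH and 2 mM alpha-KG for 80 min at room temperature; remaining NADPH was read by diaphorase/resazurin fluorescence.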
The depositor's hits bear a star; i = inactive; ? = inconclusive; · = no result shown; [ ] = remark or other dose. Unless noted, calls follow the shape of the dose curve; as a rule, active = well fitted curve in the direction sought with a large enough effect; inconclusive = small, poorly fitted or top-dose-only effect, or another doubt; inactive = no such curve, though single readings can be large; an effect the other way counts as inactive or inconclusive.

SMILES | FUS suppressor | TDP-43 yeast inh | LDHA inh | Abeta yeast res | aSyn yeast inh | mIDH1 inhibitor
Nc1ccc(CNC(=O)OCC2c3ccccc3-c3ccccc32)cc1 | ? | 14µM* | -4 | i | 8% | 46%
Cc1nc2ccc(NS(=O)(=O)c3ccc(F)cc3F)cc2s1 | · | 13µM* | 0 | i | 20% | 8%
Cc1cccc(N2CCN(C(=O)c3cccc(S(=O)(=O)N4CCCCC4)c3)CC2)c1C | i | 7.1µM* | -10 | i | 6% | 1%
O=C(c1ccco1)N1CCN(c2nc3ccc(Cl)cc3s2)CC1 | i | 11µM* | -6 | i | · | -5%
CCc1ccc2oc(-c3ccc(NC(=O)CC(C)C)cc3)nc2c1 | · | · | 3 | · | · | ·
O=C(CSCc1cccc(Br)c1)N=Nc1c(O)[nH]c2ccccc12 | i | 22µM* | -5 | i | -6% | 4%
COc1cccc(/C=C/C(=O)Nc2ccccc2N2CCOCC2)c1 | i | 22µM* | -3 | i | -19% | 7%
N#C/C(=C\c1ccc(-c2cccc(C(F)(F)F)c2)o1)c1nc2ccccc2[nH]1 | · | · | 5 | · | · | ·
O=C(Nc1nnc(C2=COCCO2)o1)c1cccc([N+](=O)[O-])c1 | i | 9% | -4 | i | -2% | 8%
Cc1cc(NC(=O)COC(=O)c2cc3ccccc3o2)no1 | · | · | 0 | · | · | ·
O=C(Nc1ccccc1)Nc1ccc(NC(=O)c2cc[n+]([O-])cc2)cc1 | · | · | -1 | · | · | ·
Cc1cc(C)c(/C=C/C(=O)c2cccnc2)cc1C | · | · | 11 | · | · | ·
COc1ccc(-c2cc(C(=O)O)c(C)o2)cc1OC | i | 20µM* | 0 | i | · | 6%
Cc1ccc(C2CC(=O)NC3=C2C(=O)CC(C)(C)C3)cc1 (configuration not stated) | · | · | 7 | · | · | ·
COc1cc2nc(SCc3ccc(C(F)(F)F)cc3)n(Cc3cccs3)c(=N)c2cc1OC | i | -3% | 0 | i | · | 0%
CCOc1cc(/C=C2/C(=O)ON=C2C)ccc1O | i | 18µM* | -1 | ? | 4% | -6%
O=C(O)CN1C(=O)/C(=C\c2cccc(OCc3ccc(F)cc3)c2)SC1=S | i | 9% | -19 | 5µM* | -5% | -6%
Cc1ccc(C(=O)NCC(=O)NCCc2c[nH]c3ccccc23)cc1C | · | · | 2 | · | · | ·
Cc1ccc(C(=O)Nc2cccc(N(C)S(C)(=O)=O)c2)cc1S(=O)(=O)Nc1ccccc1 | 35µM* | -24% | 3 | i | 10% | 2%
O=C(O)c1cccnn1 | · | · | 0 | · | · | ·
COc1cccc(C2CC(=O)Nc3nc(N)sc32)c1OCc1ccc(F)cc1 (configuration not stated) | · | · | 82 | · | · | ·
CC(C)(C)S(=O)N1Cc2cc(C(=O)NCC(F)(F)F)nc(-c3cccc(-c4cccc(F)c4)c3)c2[C@@H]1CCO (some centres not stated) | 22µM* | 16% | 0 | i | -2% | ·
CC1CCCC(C)N1CCCNC(=O)c1nn(C)c2c1CSc1ccccc1-2 (configuration not stated) | i | 2% | -1 | i | 6% | 2%
CCOC(=O)C(C(=O)OCC)c1cc(Br)c2noc3c2c1C(=O)c1ccccc1-3 | i | -19% | 23 | i | -2% | 16%
Cc1cc(SCC(=O)NC(=O)NCc2ccco2)nc2ccccc12 | ? | ? | -6 | i | -1% | 4%
CC(=O)Oc1ccc2c(c1)CCC1C2CCC2(C)C(OC(C)=O)CCC12 (configuration not stated) | ? | 32µM* | -17 | i | -16% | -7%
